# Source: PubChem BioAssay AID504332 (National Center for Advancing Translational Sciences (NCATS), 2011)
# Among all 350,000 compounds or so, about 31,000 (8.9%) were called active. Roughly 15% stayed inconclusive and do not appear here. The sample holds actives, similar compounds and a random draw of the others, so the mix is not that of the screen. A number with no mark means an inactive call. The call rests on the fitted dose curve; in most records, active means well fitted inhibition curve with a large enough effect; inconclusive means small, poorly fitted or top-dose-only effect; inactive means no such curve, though single readings can be large or run the other way.
# Molecular target: Histone-lysine N-methyltransferase EHMT2 (Homo sapiens) (UniProt Q96KQ7)
# Sequence (Q96KQ7 913-1193 limits assumed): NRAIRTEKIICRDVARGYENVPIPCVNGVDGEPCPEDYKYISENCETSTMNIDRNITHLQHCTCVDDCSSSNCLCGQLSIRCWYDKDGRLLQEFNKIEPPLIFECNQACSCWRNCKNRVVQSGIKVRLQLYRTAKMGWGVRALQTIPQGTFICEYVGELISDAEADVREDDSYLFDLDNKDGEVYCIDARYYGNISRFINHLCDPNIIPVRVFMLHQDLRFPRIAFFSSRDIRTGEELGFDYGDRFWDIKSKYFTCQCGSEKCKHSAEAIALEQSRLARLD
# Experiment: qHTS Assay for Inhibitors of Histone Lysine Methyltransferase G9a; further: nearly all actives have a fitted effect of over 75% in size
# Details: G9a H3K9 monomethylation, AlphaScreen, 2 h; series mostly up to 59 µM; activity, negative = inhibition: at the top concentration
# Summary of the method: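 Quantitative HTS format: methyltransferase activity on a biotin-tagged H3K9 peptide is measured by AlphaScreen, using a rabbit anti-monomethyl-H3K9 antibody with streptavidin donor and anti-IgG acceptor beads. Final levels are 20 nM enzyme, 500 nM peptide, 20 uM SAM; 2 h RT.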
# On the % scale 0 is the no-effect control and ±100 the full control effect; potency means the concentration at half of the fitted maximal effect.
Structure (SMILES),Potency,"activity, negative = inhibition"
Cc1ccc(NNC(=O)c2c(F)cccc2Cl)cc1Cl,,-32% [at 102 µM]
CCCC(=O)N1CCc2[nH]c3ccccc3c2C1,39.8 µM (active),
O=C(O)c1ccc(CSc2nc3cccnc3n2Cc2cccc(F)c2)cc1,,6.5%
CN(Cc1cccs1)C(=O)CN1C(=O)c2ccccc2S1(=O)=O,,-6.03% [at 2.33 µM]
COc1ccc(C(=O)N(CCN2CCOCC2)CC(=O)NC2CCCC2)cc1OC,50.1 µM (active),
O=C1c2ccccc2C(=O)N1c1cccc2ccccc12,,2.93% [at 102 µM]
CCNS(=O)(=O)c1ccc(NC(=O)CSc2nc(-c3ccco3)cc(C(F)(F)F)n2)cc1,,0.35%
Fc1ccc(C(Nc2ccc(Cl)c(C(F)(F)F)c2)c2nnc(-c3ccccc3)o2)cc1 (configuration not stated),,31.9%
CCc1cccc(NC(=O)Cn2nc(CC)n3c(cc4cc(C)ccc43)c2=O)c1,,10.2%
Cc1ccc2nc(COc3ccc(NC(=O)COc4ccccc4F)cc3)cc(=O)n2c1,,-2.61%
Cc1ccc2oc(C(=O)N3CCN(C)C[C@@H]3C(C)C)c(C)c2c1,,45.1% [at 102 µM]
CCOC(=O)c1c(NC(=S)NC(=O)/C=C/c2cccs2)sc(C)c1C,,7.95% [at 102 µM]
O=S(=O)(O)c1nc2ccccc2n1Cc1ccc(Cl)cc1,50.1 µM (active),
O=C(NCCCN1CCOCC1)c1ccc([N+](=O)[O-])cc1[N+](=O)[O-],,-1.45%
Cc1ccc(CNC(=O)Cn2c(=O)ccc3cc(S(=O)(=O)N4CCCC4)ccc32)cc1,,16.7%
CCCC12CN3CC(C)(CN(C1)C3c1ccccc1Cl)C2=O (configuration not stated),,-38%
O=[N+]([O-])c1ccc(N2CCNCC2)cc1NCc1cccnc1,,1.92%
COc1ccc(-c2ccc(=O)n(CC(=O)Nc3ccc(Br)cc3F)n2)cc1,,0.314%
O=C(NC1CCCCC1)c1ccc2c(c1)N(Cc1ccc(Cl)cc1)C(=O)c1ccccc1S2=O (configuration not stated),,4.83%
COc1cccc(NC(=O)C(=O)NCC(c2ccc3c(c2)OCO3)N2CCN(C)CC2)c1 (configuration not stated),,6.98%
CC1(C)NC(=O)N(CCOc2cccc(Oc3ccccc3)c2)C1=O,,2.99%
COc1ccccc1NC(=O)C1=C(C)Nc2ncnn2C1c1ccc(C)o1 (configuration not stated),,-42.2% [at 12.7 µM]
Cc1cc(OCC(=O)N2CCN(c3ncccn3)CC2)ccc1Cl,,24.5% [at 102 µM]
C/C(=N\NC(=O)c1ccoc1C)c1ccccc1O,,11.6% [at 102 µM]
COc1ccccc1CNC(=O)Cn1nc(C)c2nn(-c3ccc(Cl)cc3)c(C)c2c1=O,,10.4%

Structure (SMILES),Potency,"activity, negative = inhibition"
CCOC(=O)CSc1nc2c(c(=O)n(C)c(=O)n2C)n1Cc1ccccc1F,,2.47% [at 102 µM]
CCn1c(=O)c(=O)n(CC)c2cc(N3CCCCC3)c(NC(=O)c3ccc(Cl)cc3)cc21,,1.91% [at 12.7 µM]
CCOc1ccc(Cn2c(SCCCCC#N)nc3c2c(=O)n(C)c(=O)n3C)cc1OCC,35.5 µM (active),
O=Cc1cn(Cc2ccccc2)nc1-c1cccnc1,,-15.5% [at 102 µM]
COc1ccc(/C=N/Nc2ccccc2C(=O)O)cc1,79.4 µM (active),
O=C(NC1CCCC1)c1cc(-c2ccccc2)on1,,7.25% [at 102 µM]
CC(C)CN(Cc1c(O)ccc2c(=O)c(-c3ccccc3)coc12)CC(C)C,,6.97% [at 102 µM]
Cc1c(-c2cccc(NC(=O)C(C)(C)C)c2)nc2ncccn12,,9.24%
Cc1cc(C2=NNC(=Nc3ccc(S(=O)(=O)N4CCOCC4)cc3)SC2)c(C)n1CC1CCCO1 (configuration not stated),7.94 µM (active),
O=C(c1ccc(Cl)s1)N(Cc1nnc(-c2ccccc2Cl)o1)C1CC1,,9.15% [at 12.7 µM]
NC(N)=N/N=C/c1ccc(OCc2ccc(Cl)cc2Cl)cc1,50.1 µM (active),
CCCS(=O)(=O)N1CCC(n2c(C(F)(F)F)nc3cccnc32)CC1,,11.9%
CC1(NC(=O)CCS(=O)(=O)c2ccc(Cl)cc2)CCS(=O)(=O)C1 (configuration not stated),,-5.47% [at 12.7 µM]
Cc1nn(-c2ccccc2)c(C)c1NC(=O)COc1ccc(Cl)cc1Cl,,26.6%
CCN(CC)CCN(C(=O)c1cccc([N+](=O)[O-])c1)c1nc2ccc(OC)cc2s1,50.1 µM (active),
Oc1ccc(N=Cc2sc3ccccc3c2Cl)cc1,10 µM (active),
Cn1c(=O)c2sccc2n2c(CCC(=O)NCc3ccccc3Cl)nnc12,,-1.25%
CC(C)CN(C(=O)c1ccc2c(c1)OCO2)C1CCS(=O)(=O)C1 (configuration not stated),,-5.1% [at 102 µM]
CCOC(=O)c1c(NC(=O)CSc2cn(CCNC(=O)c3cccc(C(F)(F)F)c3)c3ccccc23)sc2c1CCC2,inactive,
CNC(=S)N/N=C/c1ccc(N2CCOCC2)s1,28.2 µM (active),
Cc1ccc(C(=O)CN2C(=O)NC3(CCc4ccccc43)C2=O)c(C)c1 (configuration not stated),,3.17% [at 102 µM]
Cc1cccc(NC(=O)Nc2ccc(OCc3ccccc3)cc2)n1,,8.02% [at 2.33 µM]
CC(OC(=O)CCCc1c[nH]c2ccccc12)C(=O)Nc1ccc(S(N)(=O)=O)cc1 (configuration not stated),,14.8% [at 0.501 µM]
Cc1nc(SCC(=O)N2CCN(c3ccccc3)CC2)[nH]c(=O)c1C,,7.52%
Cc1ccccc1NC(=O)c1cc2c([nH]c1=O)CC(C)(C)CC2=O,,10.3%

Structure (SMILES),Potency,"activity, negative = inhibition"
Cc1[nH]c2ccccc2c1C(c1ccccc1)c1cccs1 (configuration not stated),,-1.34%
CC(C)c1nc(CNC(=O)CC2C(=O)NCCN2Cc2ccoc2)cs1 (configuration not stated),,-29.4% [at 102 µM]
NC1=NC(c2cc(F)cc(F)c2)n2c(nc3ccccc32)N1 (configuration not stated),,-45.3%
NS(=O)(=O)c1ccc(CCNC(=O)COC(=O)COc2cccc(C(F)(F)F)c2)cc1,,-4.95% [at 12.7 µM]
O=[N+]([O-])c1cccc(/C=N/Nc2ncc(Br)cn2)c1,,18% [at 0.501 µM]
O=C(O)c1ccc2c(c1)N(Cc1ccc(F)cc1)C(=O)c1ccccc1S2=O (configuration not stated),,-19.5%
Cc1cc(C)c2c3c(sc2n1)C(c1ccccc1)C(C#N)=C(N)O3 (configuration not stated),14.1 µM (active),
CC(Sc1nn(-c2ccc(Cl)cc2)c(=S)s1)C(=O)NCC1CCCO1 (configuration not stated),,-32.1% [at 102 µM]
COC(=O)c1ccc(CSc2ccc3nnc(-c4ccccc4)n3n2)o1,,-17.6%
Cc1ccc2nc(SC(C)C(=O)NCc3ccco3)[nH]c2c1 (configuration not stated),39.8 µM (active),
CCn1cc(C(=O)N2CC(C)CC(C)C2)c(=O)c2cc(S(=O)(=O)N3CCCC3)ccc21 (configuration not stated),,12.6% [at 102 µM]
Cc1cc(C)c[n+](-c2nc3ccccc3nc2[N-]S(=O)(=O)c2cccs2)c1,,17.1%
CCc1ccc(NC2Nc3cc(C)nn3S2)cc1 (configuration not stated),1 µM (active),
COc1ccc(Br)cc1CNC(=O)c1cc(=O)[nH]c2ccc(S(=O)(=O)N3CCCC3)cc12,,-3.57%
CC(=NCc1ccco1)c1c(C(F)(F)F)[nH]n(-c2nc3ccccc3s2)c1=O,,1.72% [at 12.7 µM]
COc1ccc(-n2nc(C(=O)NCCc3ccc(Cl)cc3)c3c4ccccc4n(C)c3c2=O)cc1Cl,,3.47%
Cc1ccc(-c2csc(NC(=O)Cn3[nH]c(=O)c4ccccc4c3=O)n2)cc1,,-22.3% [at 102 µM]
CCOc1ccc(OCC)c(Nc2nc3ccccc3n3nnnc23)c1,,-4.9%
O=C(CN1CCN(S(=O)(=O)/C=C/c2ccccc2)CC1)NC(=O)NCc1ccco1,20 µM (active),
COc1ccccc1NC(=S)N1CCN(C(c2ccccc2)c2ccccc2)CC1,28.2 µM (active),
COc1cccc(OCCn2c(-c3ccc(Br)cc3)nc3ccccc3c2=O)c1,,-40.8%
Cc1cccc(C(=O)N2CCCC(Nc3ccc(C(C)C)cc3)C2)n1 (configuration not stated),56.2 µM (active),
O=c1cc(CO)oc(C(Nc2cccc([N+](=O)[O-])c2)c2ccccn2)c1O (configuration not stated),0.794 µM (active),
O=C(Nc1ccc2c(c1)OCCO2)C1CCCC1,,2.92% [at 12.7 µM]
CCOC(=O)N1CCC(NC(=O)c2cnn(-c3cccc(C)c3)c2C2CCN(C(=O)OC(C)(C)C)CC2)CC1,,-20.7%

Structure (SMILES),Potency,"activity, negative = inhibition"
O=C(CSc1ncc(-c2ccccc2)[nH]1)Nc1ccc(F)cc1F,,-35.1%
CCOC(=O)c1nn(-c2cccc(C)c2)cc1C(=O)c1ccccc1,,-45.6% [at 2.33 µM]
O=S(=O)(c1ccccc1)N1CN(Cc2ccc(F)cc2)c2nc3ccccc3nc21,,-47.7% [at 102 µM]
CCC(=O)Nc1cccc(NC(=O)CSc2nnc(-c3ccc(NS(C)(=O)=O)cc3)n2C)c1,,-1.1%
CCC(=O)N1c2ccccc2CC1C(=O)N1CCN(c2ccccc2F)CC1 (configuration not stated),,0.329% [at 12.7 µM]
Cc1ccccc1N1CC(C(=O)Nc2nnc(SCCC3OCCO3)s2)CC1=O (configuration not stated),25.1 µM (active),
COc1ccc(C2=NN(C(=O)CSc3nnnn3C)C(c3ccco3)C2)cc1 (configuration not stated),,-3.31%
CCOc1ccccc1C(=O)Nc1ccc(S(=O)(=O)N2CCCCC2c2cccnc2)cc1 (configuration not stated),,5.63%
COc1ccc(-c2cc(C(F)(F)F)nc(SCC(=O)N(C)Cc3ccccc3)n2)cc1OC,,16.6%
Cc1cc(Cl)c2oc(C(=O)N(C)C(C)c3ccccn3)c(C)c2c1 (configuration not stated),,19.3% [at 102 µM]
C=CCOC(=O)C1=C(C)OC(N)=C(C#N)C1c1ccc(F)cc1 (configuration not stated),,14.3% [at 2.33 µM]
Cc1cccc(N2CCN(C(C)C(=O)N3CCc4ccccc43)CC2)c1C (configuration not stated),,24.8% [at 102 µM]
Cc1ccc(Cn2c(=O)n(CCCC(=O)NCc3ccccc3Cl)c(=O)c3ccccc32)cc1,,35%
COC(=O)[C@H](Cc1ccccc1)NC(=O)N1CC(C)OC(C)C1 (some centres not stated),,10.9% [at 102 µM]
O=C(N/N=C/c1ccc(Cl)c(Cl)c1)c1ccc2nc[nH]c2c1,,-14% [at 102 µM]
CCOc1ccc(N2CC(c3nc4ccccc4n3CCOc3ccc(OC)cc3)CC2=O)cc1 (configuration not stated),,-48.9%
COc1ccc(-c2sc3ccc(OC)cc3c2C#Cc2ccccn2)cc1,,-2.78% [at 0.501 µM]
Nc1nc(SCc2cccc(Br)c2)n[nH]1,31.6 µM (active),
CCc1ccc(-c2nc(SCC(=O)NC3CCCC3)n[nH]2)cc1,,32.1% [at 102 µM]
COc1ccccc1CNC(=O)C(=O)NCC(c1cccs1)S(=O)(=O)c1cccs1 (configuration not stated),,11.3%
c1ccc(COc2nsnc2N2CCOCC2)cc1,14.1 µM (active),
CN(C(=O)CSc1nnc(NC(=O)Nc2ccccc2)s1)c1ccccc1,,12.2%
